Test results taken from the supplement of paper PMC3545927.
The other results are listed elsewhere or left out. No count for the full screen is at hand.

B1: HC1141 (peptide)
chain: CAHQWISSECAGNASASA
B2: HC518 (peptide)
chain: CAKWEYVVLLAGNASASA
B3: FS-513 (peptide)
chain: CAVPRRSKRIAGNASASA
B4: FS-221 (peptide)
chain: CADDERSKRIAGNASASA
B5: FS-750 (peptide)
chain: CAANRRMKRIAGNASASA
B6: FS-771 (peptide)
chain: CAFPMRSKKIAGNASASA
B7: FS-1846 (peptide)
chain: CALVVRGPPGAGNASASA
B8: FS-296 (peptide)
chain: CASLERLRRGAGNASASA
B9: HC1619 (peptide)
chain: CALRAWRHRAAGNASASA
B10: FS-1006 (peptide)
chain: CAHHHRHRRAAGNASASA
B11: FS-1336 (peptide)
chain: CAHHHRHHRAAGNASASA
B12: FS-1410 (peptide)
chain: CASHHRHRRGAGNASASA
B13: HC1694 (peptide)
chain: CAMKECSQHLAGNASASA
B14: HC1901 (peptide)
chain: CATTPCSNSWAGNASASA
B15: FS-2119 (peptide)
chain: CAEKKRKFIKAGNASASA
B16: FS-2752 (peptide)
chain: CARQKREWIKAGNASASA
B17: FS-2753 (peptide)
chain: CARQKREWVKAGNASASA
B18: HC27 (peptide)
chain: CAMEECWQHLAGNASASA
B19: HC1609 (peptide)
chain: CAYSPGEINRAGNASASA
B20: HC2351 (peptide)
chain: CAEVDCHRPSAGNASASA
B21: FS-3190 (peptide)
chain: CARISRSLHQAGNASASA
B22: HC184 (peptide)
chain: CARATRKTSEAGNASASA
B23: FS-2287 (peptide)
chain: CARPSRSGGRAGNASASA
B24: HC718 (peptide)
chain: CAQGSRSLTPAGNASASA
B25: FS-2033 (peptide)
chain: CARISRSISEAGNASASA
B26: FS-1855 (peptide)
chain: CARKKKSISLAGNASASA
B27: HC504 (peptide)
chain: CATGLIHLHQAGNASASA
B28: FS-3027 (peptide)
chain: CARPSRSISLAGNASASA
B29: HC1589 (peptide)
chain: CADQLEQALDAGNASASA
B30: HC353 (peptide)
chain: CATHVTGGSAAGNASASA
B31: HC2114 (peptide)
chain: CAKDVVCCSMAGNASASA
B32: CS1 (peptide)
chain: CADSVDAKPDAGNASASA
B33: FS-1246 (peptide)
chain: CAPSPRQARRAGNASASA
B34: FS-2768 (peptide)
chain: CARQRRVPGNAGNASASA
B35: FS-28 (peptide)
chain: CAGPGRVRRRAGNASASA
B36: FS-2590 (peptide)
chain: CARQRRIYKTAGNASASA
B37: FS-702 (peptide)
chain: CAPTTRVRRRAGNASASA
B38: FS-1160 (peptide)
chain: CARQRRVRRRAGNASASA
B39: FS-1721 (peptide)
chain: CARIKKWLEHAGNASASA
B40: HC13 (peptide)
chain: CAMEEESQHLAGNASASA
B41: HC1927 (peptide)
chain: CATTPCSGSFAGNASASA
B42: HC1165 (peptide)
chain: CAVSCQRGYKAGNASASA
B43: HC2258 (peptide)
chain: CAEVVTSTWTAGNASASA
B44: FS-2491 (peptide)
chain: CARFRRIRGEAGNASASA
B45: FS-2666 (peptide)
chain: CARFRRSRRTAGNASASA
B46: FS-646 (peptide)
chain: CADHWRSRRTAGNASASA
B47: HC2295 (peptide)
chain: CADHEVVTSTAGNASASA
B48: HC1778 (peptide)
chain: CAMEECSQHTAGNASASA
B49: FS-1116 (peptide)
chain: CAEAYRSRRTAGNASASA

Target: furin, P09958
Sequence (P09958 whole entry): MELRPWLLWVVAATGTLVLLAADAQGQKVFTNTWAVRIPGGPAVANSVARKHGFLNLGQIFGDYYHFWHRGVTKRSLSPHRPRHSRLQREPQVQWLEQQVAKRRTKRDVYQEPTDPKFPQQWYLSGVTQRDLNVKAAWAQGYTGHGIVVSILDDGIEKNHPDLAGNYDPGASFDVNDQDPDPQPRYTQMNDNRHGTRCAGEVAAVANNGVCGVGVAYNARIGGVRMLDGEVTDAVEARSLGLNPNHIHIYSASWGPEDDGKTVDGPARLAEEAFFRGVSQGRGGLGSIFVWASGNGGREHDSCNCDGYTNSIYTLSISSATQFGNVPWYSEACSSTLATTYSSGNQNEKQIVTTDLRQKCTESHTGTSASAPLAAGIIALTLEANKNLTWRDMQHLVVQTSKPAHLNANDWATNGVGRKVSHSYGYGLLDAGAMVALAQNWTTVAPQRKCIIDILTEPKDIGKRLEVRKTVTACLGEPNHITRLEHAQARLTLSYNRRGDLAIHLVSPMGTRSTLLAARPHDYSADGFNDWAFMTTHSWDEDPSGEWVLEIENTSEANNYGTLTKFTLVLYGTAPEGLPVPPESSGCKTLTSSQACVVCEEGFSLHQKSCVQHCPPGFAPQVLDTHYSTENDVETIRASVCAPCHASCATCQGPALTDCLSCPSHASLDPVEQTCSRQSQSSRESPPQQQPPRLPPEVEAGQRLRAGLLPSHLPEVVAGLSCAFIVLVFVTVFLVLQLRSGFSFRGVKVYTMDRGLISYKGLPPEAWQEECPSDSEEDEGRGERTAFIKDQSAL
Assay: furin cleavage Z-score vs untreated control; higher = more cleavage, active = 3.5 or more, inactive = 1 or less, 8 variable residues between constant flanks
How it was run: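 Cleavage by purified furin was measured on 8-mer peptides fused to a cDNA oligonucleotide and held on magnetic beads by their N-terminus. Reactions (0.01 ml, 1:10 enzyme:substrate) ran 7.5, 15 or 30 min in 50 mM HEPES pH 7.5 with CaCl2 and NaCl. Released DNA was adapter-tagged by PCR and sequenced, with read counts giving abundance. Log counts versus furin-free reactions were lowess-adjusted and scaled by median absolute deviation to give the cleavage Z-score.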

Sequence | furin cleavage Z-score (7.5 min) | furin cleavage Z-score (15 min) | furin cleavage Z-score (30 min)
B1 | -0.592 (inactive) | -1.1 (inactive) | 0.453 (inactive)
B2 | 0.0863 (inactive) | -1.74 (inactive) | -0.726 (inactive)
B3 | 6.01 (active) | 7.79 (active) | 6.97 (active)
B4 | 0.272 (inactive) | 0.273 (inactive) | -0.987 (inactive)
B5 | 7.06 (active) | 9.01 (active) | 7.77 (active)
B6 | -1.66 (inactive) | 0.142 (inactive) | -0.16 (inactive)
B7 | -0.565 (inactive) | -0.565 (inactive) | -0.843 (inactive)
B8 | 0.592 (inactive) | 0.0398 (inactive) | 0.764 (inactive)
B9 | 2.05 | 0.378 (inactive) | 0.854 (inactive)
B10 | 9.03 (active) | 6.62 (active) | 5.92 (active)
B11 | 2.38 | 2.68 | 3.58 (active)
B12 | 9.65 (active) | 10.8 (active) | 9.31 (active)
B13 | -0.048 (inactive) | -0.457 (inactive) | -0.785 (inactive)
B14 | 0.617 (inactive) | 0.249 (inactive) | 1.55
B15 | -0.691 (inactive) | -0.493 (inactive) | -0.629 (inactive)
B16 | 4.32 (active) | 5.62 (active) | 9.03 (active)
B17 | 3.59 (active) | 6.92 (active) | 8.88 (active)
B18 | 1.1 | 1.46 | 0.479 (inactive)
B19 | -1.45 (inactive) | 1.01 | -0.452 (inactive)
B20 | 0.842 (inactive) | 0.436 (inactive) | 0.244 (inactive)
B21 | 6.79 (active) | 8.81 (active) | 8.11 (active)
B22 | -0.121 (inactive) | -1.01 (inactive) | -1.25 (inactive)
B23 | -1.07 (inactive) | -0.551 (inactive) | -0.606 (inactive)
B24 | 0.532 (inactive) | -0.507 (inactive) | 0.396 (inactive)
B25 | 7.46 (active) | 8.18 (active) | 7.34 (active)

Sequence | furin cleavage Z-score (7.5 min) | furin cleavage Z-score (15 min) | furin cleavage Z-score (30 min)
B26 | 0.218 (inactive) | 1.42 | 3.47
B27 | 0.174 (inactive) | 0.0378 (inactive) | -0.549 (inactive)
B28 | 3.14 | 4.81 (active) | 5.36 (active)
B29 | -1.05 (inactive) | -1.96 (inactive) | -1.11 (inactive)
B30 | -0.463 (inactive) | -0.337 (inactive) | -2.02 (inactive)
B31 | 0.322 (inactive) | 0.43 (inactive) | -1.58 (inactive)
B32 | -0.899 (inactive) | -0.697 (inactive) | -0.815 (inactive)
B33 | 0.263 (inactive) | 2.43 | 2.92
B34 | 1.18 | -0.0341 (inactive) | 0.472 (inactive)
B35 | 8.24 (active) | 9.49 (active) | 7.22 (active)
B36 | -1.61 (inactive) | -1.71 (inactive) | -0.22 (inactive)
B37 | 9.76 (active) | 10.9 (active) | 9.44 (active)
B38 | 6.79 (active) | 6.89 (active) | 6.35 (active)
B39 | -1.04 (inactive) | 0.181 (inactive) | 1.15
B40 | 1.19 | 0.958 (inactive) | 0.124 (inactive)
B41 | -0.645 (inactive) | -1.19 (inactive) | 0.309 (inactive)
B42 | -0.75 (inactive) | 0.637 (inactive) | 1.1
B43 | 2.11 | -0.469 (inactive) | 0.353 (inactive)
B44 | -0.28 (inactive) | -0.376 (inactive) | -0.341 (inactive)
B45 | 7.49 (active) | 8.92 (active) | 6.66 (active)
B46 | 2.11 | 1.9 | 3.67 (active)
B47 | 0.352 (inactive) | -1.49 (inactive) | 1.29
B48 | -0.696 (inactive) | 1.17 | 0.869 (inactive)
B49 | 1.35 | 1.26 | 3.71 (active)
